The values below come from PubChem BioAssay (NCI).

Assay in all cases: NCI-60 one-dose screen, 48 h (100 = growth as untreated, 0 = no growth, -100 = all killed)
For one assay, the system named is T-47D breast. The note with it: 10 µM unless noted.
The test system of the next assay is BT-549 breast. The note with it: 10 µM unless noted.
The test system of another assay is MDA-MB-435 melanoma. The note with it: 10 µM unless noted.
The test system of another assay is SW-620 colon. The note with it: 10 µM unless noted.
Another assay relates to MCF7 breast. The note with it: 10 µM.
A further assay concerns HCT-116 colon. The note with it: 10 µM unless noted.
In the next assay the test system is HCC-2998 colon. The note with it: 10 µM unless noted.
The next assay has as its system KM12 colon. The note with it: 10 µM unless noted.

Where “and” joins values, the source holds several entries; their conditions need not be identical. Equal values may be shown once. About 83,000 compounds went through this panel and 20% of them were active in at least one assay; those are over-represented in the sample as a whole.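 Plates (96-well) were seeded with cells, treated with compound at one concentration, and incubated for 48 hours before percent growth was determined.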 Values without a mark were called inactive. Calls of active or inactive are those of the source. How the source made its calls: active means growth percent below 10; inactive means the rest.

With `Cn1c2ccccc2c2nnc(N/N=C/c3ccccn3)nc21`, the growth was 19.2% in the assay with T-47D breast; -24.2% (active) in the assay on BT-549 breast; 19.1% in the assay with MDA-MB-435 melanoma; 31.3% in the assay on SW-620 colon; 13.3% in the assay with MCF7 breast; 14.4% in the assay on HCT-116 colon. In addition, the growth in the assay with HCC-2998 colon is 34.5%; in the assay with KM12 colon, 23%.

On to `O=C(O)c1ccc2c3c(ncnc13)-c1ccccc1C2=O`, for which the growth with T-47D breast is 101%; in the assay on BT-549 breast, 33.8%; in the assay on MDA-MB-435 melanoma it was -60% (active); with SW-620 colon, 87.7%; in the assay on MCF7 breast it was 50.9%; in the assay with HCT-116 colon, 91.2%. For the same compound, the growth was -58.5% (active) in the assay on HCC-2998 colon and 46.5% in the assay on KM12 colon.

As for `N#CSCc1ccc(Cl)c(CSC#N)c1`, the growth in the assay on T-47D breast is 57.5%; in the assay with BT-549 breast, 14.1%; in the assay on MDA-MB-435 melanoma, 3.85% (active); with SW-620 colon, 20.4%; in the assay on MCF7 breast it was 16.1%; with HCT-116 colon it was 13.6%. In addition, the results for the growth in the assay with HCC-2998 colon and in the assay with KM12 colon were 51.5% and 28.2%, respectively.

With `NC(N)=N/N=C/c1ccc([N+](=O)[O-])o1`, the growth in the assay with T-47D breast is 96.7%; with BT-549 breast, 94.5%; with MDA-MB-435 melanoma it was 115%; in the assay with SW-620 colon it was 105%; in the assay on MCF7 breast, 72.4%; in the assay with HCT-116 colon, 89%. Also, the growth was 88% in the assay on HCC-2998 colon and 82.3% in the assay with KM12 colon.

As for `COC(=O)c1nc(=S)[nH]c(C(=O)OC)c1C(=O)c1ccccn1`, the growth with T-47D breast was 51.5%; in the assay with BT-549 breast it was 50.3%; with MDA-MB-435 melanoma, 33.3%; in the assay with SW-620 colon it was 43.3%; with HCT-116 colon it was 17.9%; in the assay on HCC-2998 colon, 45.3%. For the same compound, the growth in the assay with KM12 colon is 24.6%.

Regarding `c1ccc2c(c1)Nc1cc3ccccc3cc1N2`, the growth in the assay with T-47D breast is 24.9%; in the assay with BT-549 breast, 33%; in the assay with MDA-MB-435 melanoma it was -16.7% (active); with SW-620 colon, 18.8%; in the assay with HCT-116 colon it was 26.4%; in the assay with HCC-2998 colon it was 36.8%. Besides, the growth with KM12 colon was 44.2%.

As to `S=C(N/N=C/c1ccccn1)Nc1ccccn1`, the growth is 31% in the assay with T-47D breast; 38.1% in the assay with BT-549 breast; 47.4% in the assay on MDA-MB-435 melanoma; 32.8% with SW-620 colon; 14.3% in the assay on MCF7 breast; 1.18% (active) in the assay with HCT-116 colon. For the same compound, the results for the growth with HCC-2998 colon and with KM12 colon were 25.2% and 29.7%, respectively.

As for `O=[N+]([O-])c1ccc(N=Nc2ccc(O)cc2O)cc1`, the growth is 27.4% with T-47D breast; 64.5% in the assay with BT-549 breast; 10.1% with MDA-MB-435 melanoma; 47.8% with SW-620 colon; 26% in the assay on MCF7 breast; 17.5% with HCT-116 colon. The growth was 31.6% with HCC-2998 colon and 64.3% with KM12 colon.

Regarding `C/C=C1\SC(=S)NC1=O`, the growth is 92.6% with T-47D breast; 95.7% with BT-549 breast; 101% with MDA-MB-435 melanoma; 112% with SW-620 colon; 86.9% with MCF7 breast; 96.9% in the assay with HCT-116 colon. Also, the growth with HCC-2998 colon was 85%; with KM12 colon, 106%.

For `COc1ccccc1OC(=O)Oc1ccccc1OC`, the growth in the assay on T-47D breast was 123% and 100%; in the assay on BT-549 breast it was 97%; in the assay on MDA-MB-435 melanoma it was 112% and 96%; with SW-620 colon, 94.6% and 92.8%; in the assay with MCF7 breast, 96.1% and 88.8%; with HCT-116 colon, 99.9% and 101%. Further, the growth with HCC-2998 colon was 102% and 94.6%; with KM12 colon, 107% and 98%.

As to `Cc1ccc2nc(C[n+]3ccc4ccccc4c3)ccc2c1`, the growth with T-47D breast is 32.2%; in the assay on BT-549 breast it was 21.7%; in the assay on MDA-MB-435 melanoma it was 54.7%; in the assay on SW-620 colon, 80.2%; with HCT-116 colon it was 53.5%; in the assay on HCC-2998 colon, 71.2%. The growth in the assay on KM12 colon was 56.4%.

Take `N#CSCc1c(Cl)cccc1Cl`: the growth in the assay with T-47D breast is 79.9%; in the assay with BT-549 breast it was 88.4%; with MDA-MB-435 melanoma, 29.6%; in the assay on SW-620 colon, 34.7%; with MCF7 breast, 33.3%; in the assay with HCT-116 colon it was 4.1% (active). Moreover, the growth in the assay with HCC-2998 colon is 70%; in the assay with KM12 colon, 48.1%.

For the compound `COc1cc(/C=C/C(C)=O)ccc1O`, the growth was 97.2% and 106% in the assay on T-47D breast; 104% with BT-549 breast; 101% and 106% with MDA-MB-435 melanoma; 104% and 110% in the assay on SW-620 colon; 96.8% and 98.8% with MCF7 breast; 104% and 103% in the assay with HCT-116 colon. Also, the growth in the assay on HCC-2998 colon is 102% and 104%; with KM12 colon, 90% and 92.7%.

Consider `O=C(/C=C\c1ccccc1)N1c2ccccc2CC1c1c[nH]c2ccccc12` (configuration not stated), for which the growth with T-47D breast is 23.4%; in the assay on BT-549 breast it was 88.6%; in the assay on MDA-MB-435 melanoma, 83.8%; with SW-620 colon, 78.2%; in the assay on MCF7 breast it was 66.2%; in the assay with HCT-116 colon, 23.1%. Further, the figures for the growth in the assay with HCC-2998 colon and with KM12 colon were 85.6% and 64.4%, respectively.

As for `COC(=O)[C@@]12OC[C@]34[C@H]([C@@H](O)[C@@H]1O)[C@@]1(C)[C@H](O)C(=O)C=C(C)[C@@H]1C[C@H]3OC(=O)C(OC(C)=O)[C@@H]24` (some centres not stated), the growth in the assay on T-47D breast is -20.5% (active); in the assay on BT-549 breast it was -53.1% (active); in the assay on MDA-MB-435 melanoma it was -81.2% (active); in the assay with SW-620 colon, -38.2% (active); in the assay on MCF7 breast, -19.2% (active); with HCT-116 colon, -54.1% (active). Further, the growth in the assay on HCC-2998 colon is -75.8% (active); in the assay with KM12 colon, -57.8% (active).
